# Assay results: the supplement of paper PMC10037445
# Over roughly 2,900 compounds, “NF-kB SEAP reporter activity, fold change vs agonist alone” has its median near 0.99; the highest 2% begin near 2.6. The full list was thinned out, with the highest values kept by preference.
# Experiments:
# RAW-Dual [1] = test: NF-kB SEAP reporter activity, fold change vs agonist alone; higher = enhanced NF-kB activity
# Outline: (§1)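 RAW-Dual macrophages were seeded in DMEM at 50,000 cells/well in 384-well plates, given 50 nL of library stock by pin tool, and given a PRR agonist 1 h later. Plates were held at 37 °C, 5% CO2 for 20 hours, after which supernatant was read for IRF by QuantiLuc luminescence and for NF-κB by QuantiBlue absorbance at 620 nm. Reporter activity is expressed as fold change over wells that received agonist alone. A well was called cytotoxic when IncuCyte confluency fell below 70% of agonist controls in both mask sets.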
# RAW-Dual [2] = test: NF-kB SEAP reporter activity, fold change vs agonist alone; cytotoxicity flag (confluency mask): cytotoxic (confluency <70% of control); higher = enhanced NF-kB activity
# Outline: as §1
# RAW-Dual [3] = test: NF-kB SEAP reporter activity, fold change vs agonist alone; cytotoxicity flag (confluency mask): not cytotoxic; higher = enhanced NF-kB activity
# Outline: as §1
# [4] = library stock concentration (final ~1000-fold dilution): 10 mM, cytotoxicity flag (confluency mask): not cytotoxic, agonist: Imiquimod (TLR7) […]
# [5] = library stock concentration (final ~1000-fold dilution): 10 mM, cytotoxicity flag (confluency mask): not cytotoxic, agonist: MPLA (TLR4) […]
# [6] = agonist: ODN 1826 (TLR9) 0.5 ug/mL
# [7] = agonist: Pam2CSK4 (TLR2/6) 0.1 ug/mL
# [8] = agonist: Pam3CSK4 (TLR2/1) 0.1 ug/mL
# [9] = library stock concentration (final ~1000-fold dilution): 10 mM, cytotoxicity flag (confluency mask): cytotoxic (confluency <70% of control), agonist: Imiquimod (TLR7) […]
# [10] = library stock concentration (final ~1000-fold dilution): 10 mM, cytotoxicity flag (confluency mask): cytotoxic (confluency <70% of control), agonist: MPLA (TLR4) […]
smiles,measurement,setting,value
C#Cc1cccc(Nc2ncnc3cc4c(cc23)OCCOCCOCCO4)c1,NF-kB SEAP reporter activity,RAW-Dual [1]; [4],1.06
same,NF-kB SEAP reporter activity,RAW-Dual [1]; [5],1.53
COc1cc2ncnc(Nc3cc(Br)c(O)c(Br)c3)c2cc1OC,NF-kB SEAP reporter activity,RAW-Dual [1]; [4],0.787
same,NF-kB SEAP reporter activity,RAW-Dual [1]; [5],1.53
C#Cc1cccc(Nc2ncnc3cc(OCCOC)c(OCCO)cc23)c1.Cl,NF-kB SEAP reporter activity,RAW-Dual [1]; [4],1.81
same,NF-kB SEAP reporter activity,RAW-Dual [1]; [5],2.51
C#Cc1cccc(Nc2ncnc3cc(OCCOC)c(OCCOC)cc23)c1.Cl,NF-kB SEAP reporter activity,"RAW-Dual [1]; library stock concentration (final ~1000-fold dilution): 2 mM, cytotoxicity flag (confluency mask): not cytotoxic, agonist: Imiquimod (TLR7) […]",0.949
same,NF-kB SEAP reporter activity,"RAW-Dual [1]; library stock concentration (final ~1000-fold dilution): 2 mM, cytotoxicity flag (confluency mask): not cytotoxic, agonist: MPLA (TLR4) […]",1.39
COc1cc2ncnc(Nc3ccc(O)cc3)c2cc1OC,NF-kB SEAP reporter activity,RAW-Dual [1]; [4],1.05
same,NF-kB SEAP reporter activity,RAW-Dual [1]; [5],1.16
COc1cc2ncnc(Nc3ccc(F)c(Cl)c3)c2cc1NC(=O)/C=C/CN1CCCCC1 (library stock concentration (final ~1000-fold dilution): 10 mM),NF-kB SEAP reporter activity,RAW-Dual [2]; agonist: LPS (TLR4) 0.1 ug/mL,0.266
same,NF-kB SEAP reporter activity,RAW-Dual [2]; [6],0.26
same,NF-kB SEAP reporter activity,RAW-Dual [2]; [7],0.179
same,NF-kB SEAP reporter activity,RAW-Dual [2]; [8],0.384
C#Cc1cccc(Nc2ncnc3cc(OCCOC)c(OCCOC)cc23)c1,NF-kB SEAP reporter activity,RAW-Dual [1]; [4],1.02
same,NF-kB SEAP reporter activity,RAW-Dual [1]; [5],1.88
COc1cc2ncnc(Nc3cccc(Cl)c3)c2cc1OC,NF-kB SEAP reporter activity,RAW-Dual [1]; [9],1.58
same,NF-kB SEAP reporter activity,RAW-Dual [1]; [10],1.42
C#Cc1cccc(Nc2ncnc3cc(OCCOC)c(OCCOC)cc23)c1.Cl (library stock concentration (final ~1000-fold dilution): 2 mM),NF-kB SEAP reporter activity,RAW-Dual [3]; agonist: LPS (TLR4) 0.1 ug/mL,2.26
same,NF-kB SEAP reporter activity,RAW-Dual [3]; [6],0.972
same,NF-kB SEAP reporter activity,RAW-Dual [3]; [7],0.853
same,NF-kB SEAP reporter activity,RAW-Dual [3]; [8],1.1
COc1cc2ncnc(Nc3ccc(O)c(Br)c3)c2cc1OC (library stock concentration (final ~1000-fold dilution): 10 mM),NF-kB SEAP reporter activity,RAW-Dual [3]; agonist: LPS (TLR4) 0.1 ug/mL,2.33
same,NF-kB SEAP reporter activity,RAW-Dual [3]; [6],1.17
same,NF-kB SEAP reporter activity,RAW-Dual [3]; [7],0.685
same,NF-kB SEAP reporter activity,RAW-Dual [3]; [8],1.19
COc1cc2ncnc(Nc3ccc(F)c(Cl)c3)c2cc1NC(=O)/C=C/CN1CCCCC1,NF-kB SEAP reporter activity,RAW-Dual [1]; [9],2.28
same,NF-kB SEAP reporter activity,RAW-Dual [1]; [10],1.52
COc1cc2ncnc(Nc3cccc(Cl)c3F)c2cc1OC(=O)N1CCN(C)CC1C (stereo not drawn),NF-kB SEAP reporter activity,RAW-Dual [1]; [4],0.868
same,NF-kB SEAP reporter activity,RAW-Dual [1]; [5],1.05
COc1cc2ncnc(Nc3cccc(Cl)c3F)c2cc1OC(=O)N1CCN(C)CC1C (stereo not drawn) (library stock concentration (final ~1000-fold dilution): 10 mM),NF-kB SEAP reporter activity,RAW-Dual [3]; agonist: LPS (TLR4) 0.1 ug/mL,1.19
same,NF-kB SEAP reporter activity,RAW-Dual [3]; [6],0.84
same,NF-kB SEAP reporter activity,RAW-Dual [3]; [7],1.19
same,NF-kB SEAP reporter activity,RAW-Dual [3]; [8],1.1
C#Cc1cccc(Nc2ncnc3cc4c(cc23)OCCOCCOCCO4)c1 (library stock concentration (final ~1000-fold dilution): 10 mM),NF-kB SEAP reporter activity,RAW-Dual [3]; agonist: LPS (TLR4) 0.1 ug/mL,1.8
same,NF-kB SEAP reporter activity,RAW-Dual [3]; [6],0.972
same,NF-kB SEAP reporter activity,RAW-Dual [3]; [7],1.16
same,NF-kB SEAP reporter activity,RAW-Dual [3]; [8],1.44
C#Cc1cccc(Nc2ncnc3cc(OC)c(OCCCCCCC(=O)NO)cc23)c1,NF-kB SEAP reporter activity,RAW-Dual [1]; [9],1.4
same,NF-kB SEAP reporter activity,RAW-Dual [1]; [10],1.87
C#Cc1cccc(Nc2ncnc3cc(OCCOC)c(OCCO)cc23)c1.Cl (library stock concentration (final ~1000-fold dilution): 10 mM),NF-kB SEAP reporter activity,RAW-Dual [3]; agonist: LPS (TLR4) 0.1 ug/mL,4.71
same,NF-kB SEAP reporter activity,RAW-Dual [3]; [6],1.41
same,NF-kB SEAP reporter activity,RAW-Dual [3]; [7],1.02
same,NF-kB SEAP reporter activity,RAW-Dual [3]; [8],1.87
COc1cc2ncnc(Nc3ccc(O)c(Br)c3)c2cc1OC,NF-kB SEAP reporter activity,RAW-Dual [1]; [4],1.45
same,NF-kB SEAP reporter activity,RAW-Dual [1]; [5],1.78
C#Cc1cccc(Nc2ncnc3cc(OC)c(NC(=O)N4CC5CCN(C)C5C4)cc23)c1 (stereo not drawn) (library stock concentration (final ~1000-fold dilution): 10 mM),NF-kB SEAP reporter activity,RAW-Dual [3]; agonist: LPS (TLR4) 0.1 ug/mL,3.99
same,NF-kB SEAP reporter activity,RAW-Dual [3]; [6],0.205
same,NF-kB SEAP reporter activity,RAW-Dual [3]; [7],0.732
same,NF-kB SEAP reporter activity,RAW-Dual [3]; [8],0.783
C#Cc1cccc(Nc2ncnc3cc(OCCOC)c(OCCOC)cc23)c1 (library stock concentration (final ~1000-fold dilution): 10 mM),NF-kB SEAP reporter activity,RAW-Dual [3]; agonist: LPS (TLR4) 0.1 ug/mL,4.68
same,NF-kB SEAP reporter activity,RAW-Dual [3]; [6],1.33
same,NF-kB SEAP reporter activity,RAW-Dual [3]; [7],0.887
same,NF-kB SEAP reporter activity,RAW-Dual [3]; [8],0.935
COc1cc2ncnc(Nc3cccc(Cl)c3)c2cc1OC (library stock concentration (final ~1000-fold dilution): 10 mM),NF-kB SEAP reporter activity,RAW-Dual [2]; agonist: LPS (TLR4) 0.1 ug/mL,1.59
same,NF-kB SEAP reporter activity,RAW-Dual [2]; [6],0.692
same,NF-kB SEAP reporter activity,RAW-Dual [2]; [7],0.764
same,NF-kB SEAP reporter activity,RAW-Dual [2]; [8],1.02
C#Cc1cccc(Nc2ncnc3cc(OC)c(NC(=O)N4CC5CCN(C)C5C4)cc23)c1 (stereo not drawn),NF-kB SEAP reporter activity,RAW-Dual [1]; [4],1.09
same,NF-kB SEAP reporter activity,RAW-Dual [1]; [5],1.4
NS(=O)(=O)OC[C@H]1C[C@@H](Nc2ccnc3cc(-c4cccc(SC(F)(F)F)c4)nn23)[C@H](O)[C@@H]1O,NF-kB SEAP reporter activity,RAW-Dual [1]; [9],0.145
same,NF-kB SEAP reporter activity,RAW-Dual [1]; [10],0.255
NS(=O)(=O)OC[C@H]1C[C@@H](Nc2ccnc3cc(-c4cccc(SC(F)(F)F)c4)nn23)[C@H](O)[C@@H]1O (library stock concentration (final ~1000-fold dilution): 10 mM),NF-kB SEAP reporter activity,RAW-Dual [2]; agonist: LPS (TLR4) 0.1 ug/mL,0.308
same,NF-kB SEAP reporter activity,RAW-Dual [2]; [6],0.19
same,NF-kB SEAP reporter activity,RAW-Dual [2]; [7],0.0814
same,NF-kB SEAP reporter activity,RAW-Dual [2]; [8],0.152
CCNC(=O)[C@]12CCC(C)(C)C[C@H]1[C@H]1C(=O)C=C3[C@@]4(C)C=C(C#N)C(=O)C(C)(C)[C@@H]4CC[C@@]3(C)[C@]1(C)CC2,NF-kB SEAP reporter activity,RAW-Dual [1]; [4],0.15
same,NF-kB SEAP reporter activity,RAW-Dual [1]; [5],0.256
CCNC(=O)[C@]12CCC(C)(C)C[C@H]1[C@H]1C(=O)C=C3[C@@]4(C)C=C(C#N)C(=O)C(C)(C)[C@@H]4CC[C@@]3(C)[C@]1(C)CC2 (library stock concentration (final ~1000-fold dilution): 10 mM),NF-kB SEAP reporter activity,RAW-Dual [3]; agonist: LPS (TLR4) 0.1 ug/mL,0.324
same,NF-kB SEAP reporter activity,RAW-Dual [3]; [6],0.193
same,NF-kB SEAP reporter activity,RAW-Dual [3]; [7],0.0804
same,NF-kB SEAP reporter activity,RAW-Dual [3]; [8],0.173
CC(O)C(=O)O.CN1CCN(c2ccc3nc(-c4c(N)c5c(F)cccc5[nH]c4=O)[nH]c3c2)CC1,NF-kB SEAP reporter activity,RAW-Dual [1]; [9],0.335
same,NF-kB SEAP reporter activity,RAW-Dual [1]; [10],0.591
CC(O)C(=O)O.CN1CCN(c2ccc3nc(-c4c(N)c5c(F)cccc5[nH]c4=O)[nH]c3c2)CC1 (library stock concentration (final ~1000-fold dilution): 10 mM),NF-kB SEAP reporter activity,RAW-Dual [2]; agonist: LPS (TLR4) 0.1 ug/mL,0.341
same,NF-kB SEAP reporter activity,RAW-Dual [2]; [6],0.18
same,NF-kB SEAP reporter activity,RAW-Dual [2]; [7],0.15
same,NF-kB SEAP reporter activity,RAW-Dual [2]; [8],0.219
